Records with an inconclusive call do not appear. A number with no mark means an inactive call. Activity calls are given as the source filed them. The call rests on the fitted dose curve; in most records, active means well fitted cell-killing curve with a large enough effect in the repeat runs; inconclusive means weak or mixed curves, or effect the other way; inactive means no such curve, though single readings can be large or run the other way.
experiment: qHTS assay to identify small molecule agonists of the vitamin D receptor (VDR) signaling pathway - cell viability counter screen (AID 743224); details: VDR-bla HEK293T viability, CellTiter-Glo luminescence, 16 h; series mostly up to 62.6 µM; activity change, negative = cytotoxicity: at the top concentration
Outline: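 VDR-bla cells, 4 h after plating, exposed to compounds for 16 h at 37C; viability then read in the same wells as CellTiter-Glo luminescence after 30 min at room temperature, following the bla FRET read.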
Further: nearly all actives have a fitted effect of over 50% in size.
On the % scale 0 is the no-effect control and ±100 the full control effect; potency means the concentration at half of the fitted maximal effect.

SMILES | activity change, negative = cytotoxicity | Potency
O=c1oc2ccccc2c(O)c1Cc1c(O)c2ccccc2oc1=O | -14.1% | –
c1ccc2c(c1)OCC(C1=NCCN1)O2 (configuration not stated) | 4.59% | –
Nc1ccc(Sc2ccc(N)cc2)cc1 | -6.82% [at 81.1 µM] | –
CCOP(=O)(NC(C)C)Oc1ccc(SC)c(C)c1 (configuration not stated) | -0.405% [at 81.1 µM] | –
S=C=Nc1cccc2ccccc12 | – | 54.4 µM (active)
CC1(C)CC/C(=C/c2ccc(Cl)cc2)C1(O)Cn1cncn1 (configuration not stated) | – | 54.6 µM (active)
CC(C)CC(C)(c1ccc(O)cc1)c1ccc(O)cc1 | – | 49 µM (active)
CC(C)Oc1cccc(NC(=O)c2ccccc2C(F)(F)F)c1 | -18.1% [at 81.1 µM] | –
Oc1ccc(C(=C(Cl)Cl)c2ccc(O)cc2)cc1 | – | 48.9 µM (active)
Oc1cc(Cl)c(Cl)c(Cl)c1 | – | 36.9 µM (active)
COC(=O)N(C(=O)N1CO[C@@]2(C(=O)OC)Cc3cc(Cl)ccc3C2=N1)c1ccc(OC(F)(F)F)cc1 | -3.76% | –
C=CCC1=C(C)C(OC(=O)C2C(C=C(C)C)C2(C)C)CC1=O (configuration not stated) | – | 18.4 µM (active)

experiment: qHTS assay to identify small molecule antagonists of the vitamin D receptor (VDR) signaling pathway - cell viability counter screen (AID 743225); details: VDR-bla HEK293T viability, CellTiter-Glo luminescence, 16 h; series mostly up to 61 µM; viability change, negative = cytotoxic: at the top concentration
Outline: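 Cytotoxicity toward the VDR-bla HEK 293T line was scored by ATP-based CellTiter-Glo luminescence, read in the wells already used for the beta-lactamase readout after 16 h compound treatment under 3 nM 1-alpha,25-dihydroxyvitamin D3 stimulation.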

SMILES | viability change, negative = cytotoxic | Potency
CC(C)CCCCCCCOP(=O)(Oc1ccccc1)Oc1ccccc1 | -19.6% [at 78.8 µM] | –
c1ccc(OCC2CO2)cc1 (configuration not stated) | 0.827% [at 78.8 µM] | –
CC(=O)Nc1ccc2c(c1)Cc1ccccc1-2 | 10.9% [at 78.8 µM] | –
CC1CCC(C(C)C)C(OC(=O)c2ccccc2N)C1 (configuration not stated) | – | 38.4 µM (active)
c1ccc2c(c1)OCC(C1=NCCN1)O2 (configuration not stated) | 5.85% | –
CC[C@H]1C[C@@H]2C[C@H]3c4[nH]c5ccc(OC)cc5c4CCN(C2)[C@@H]13 | -7.66% | –
CNC(C)Cc1ccc2c(c1)OCO2 (configuration not stated) | -0.476% [at 78.8 µM] | –
COC12CC[C@@]3(C[C@@H]1C(C)(O)C(C)(C)C)[C@H]1Cc4ccc(O)c5c4[C@@]3(CCN1CC1CC1)[C@H]2O5 (some centres not stated) | -25% | –
Oc1cc(Cl)c(Cl)c(Cl)c1 | – | 41.4 µM (active)
O=S(=O)(c1ccc(Cl)cc1)c1ccc(Cl)cc1 | -6.25% [at 78.8 µM] | –
